About 1,000 (1.4%) of roughly 69,000 compounds showed an effect of 50% or more. Shown is part of a subset that was picked to be rich in strong results.
Tested on: Leishmania donovani
Assay: Leishmania intramacrophage assay
Format: functional, organism-based
Set-up: scale not given: in the data most compounds retested in dose-response had high values

SMILES: COc1cccc(Nc2nc(C3CCCNC3)c3ccccn23)c1.Cl (stereo not drawn)
- Percent Effect (30.3 µM, […]): 2.866%

SMILES: O=C(NC1CCOCC1)c1cccc(C2CCCNC2)c1 (stereo not drawn)
- Percent Effect (30.3 µM, […]): -13.02%

SMILES: Cc1nn(CCC#N)c(C)c1CCC(=O)N(C)Cc1ccc(F)cc1F
- Percent Effect (30.3 µM, […]): 2.715%

SMILES: COCCN(Cc1ccccc1Cl)c1nc(CCN)nc2ccccc12
- Percent Effect (30.3 µM, […]): 98.78%

SMILES: Cn1ccnc1CN1CCC(F)(F)C2(CCN(c3cccnc3)C2)C1.O=C(O)C(F)(F)F.O=C(O)C(F)(F)F (stereo not drawn)
- Percent Effect (30.3 µM, […]): 69.63%

SMILES: CC(C)Cc1cc(CC2(NCc3ccccc3Cl)COC2)no1
- Percent Effect (30.3 µM, […]): 8.785%

SMILES: CN(CCn1cncc1-c1cnc(N2CCOCC2)nc1)C1CCCC1
- Percent Effect (30.3 µM, […]): 22.37%

SMILES: Cc1c(C)n(Cc2ccccn2)c2nc3c(c(N)c12)CCCCC3
- Percent Effect (30.3 µM, […]): 38.18%

SMILES: OC(CNc1ncnc2c1CCNCC2)C(F)(F)F (stereo not drawn)
- Percent Effect (30.3 µM, […]): 26.97%

SMILES: CCc1c(C(=O)N2CCN(C)[C@@H]3CS(=O)(=O)C[C@@H]32)[nH]c2ccccc12
- Percent Effect (30.3 µM, […]): -15.51%

SMILES: O=c1[nH]ncc(NCCOc2ccc3c(c2)OCO3)c1Cl
- Percent Effect (30.3 µM, […]): 33.23%

SMILES: Cc1ccnc(N2CCC(NCCOc3ccccc3)CC2)n1
- Percent Effect (30.3 µM, […]): 18.71%

SMILES: O=C(NCCn1nc2ccccn2c1=O)c1sccc1-c1ccccc1
- Percent Effect (30 µM): 25.6%

SMILES: CCS(=O)(=O)N1C[C@@H](c2ccccc2)[C@@]2(CCNC2=O)C1
- Percent Effect (30.3 µM, […]): 42.69%

SMILES: CN(C(=O)c1ccc(OCC(F)F)nc1)c1ccc2c(c1)CCO2
- Percent Effect (30.3 µM, […]): 3.527%

SMILES: COc1ccccc1N1CC(NC(=O)Cn2cc(C)nn2)CC1=O (stereo not drawn)
- Percent Effect (30.3 µM, […]): 4.572%

SMILES: Cc1c(CNCc2nn(-c3ccccc3)c3c2CCC3)cc(C#N)n1C
- Percent Effect (30.3 µM, […]): 49.86%

SMILES: CC(=O)c1ccc(N2CCCC(CO)(Cc3ccccc3C)C2)nc1 (stereo not drawn)
- Percent Effect (30.3 µM, […]): 44.66%

SMILES: CCc1cnc2c(c1Nc1cccc(OC)c1)c(=O)n(C)c(=O)n2C
- Percent Effect (30.3 µM, […]): 19.41%

SMILES: O=C(O)C(F)(F)F.O=C(O)C(F)(F)F.O=C(O)CN1CCCC2(CCN2Cc2cccc(F)c2)C1 (stereo not drawn)
- Percent Effect (30.3 µM, […]): -0.8696%

SMILES: C[C@@H]1CN(Cc2nc(Cc3ccccc3F)no2)C[C@H](C)O1
- Percent Effect (30.3 µM, […]): 14.95%

SMILES: Cc1cc(Nc2cnccn2)nc(C2CCCN(CCO)C2)n1 (stereo not drawn)
- Percent Effect (30.3 µM, […]): 56.31%

SMILES: O=C(Cn1ccc2cc(Br)ccc21)NC[C@@H]1CCCN2CCCC[C@H]12
- Percent Effect (30.3 µM, […]): 50.79%

SMILES: NC(=O)CSCC(=O)NCC1CCCC1
- Percent Effect (30.3 µM, […]): 12%

SMILES: O=C(CN(Cc1cccc(F)c1)CC1CCCO1)N1CCCC1 (stereo not drawn)
- Percent Effect (30.3 µM, […]): -8.596%

SMILES: O=C(Nc1cc(C(F)(F)F)c[nH]c1=O)C1CCCO1 (stereo not drawn)
- Percent Effect (30.3 µM, […]): 65.61%

SMILES: Cc1csc2c(N3CCC(NCCCC4CCOC4)CC3)ncnc12 (stereo not drawn)
- Percent Effect (30.3 µM, […]): 10.77%

SMILES: Cc1ccsc1CN(c1nc(CCN)nc2ccccc12)C1CC1
- Percent Effect (30.3 µM, […]): 40.33%

SMILES: COCCCN1CC2(CCCCN2C(C)=O)CC1=O (stereo not drawn)
- Percent Effect (30.3 µM, […]): 13.42%

SMILES: Cc1ccccc1OCC1CCCN(C(=O)CN(C)C2CCNCC2)C1 (stereo not drawn)
- Percent Effect (30.3 µM, […]): 83.48%

SMILES: CC(C)C(=O)N1CC[C@H]2N(C)CC[C@@]2(C(=O)Nc2cccnc2)CC1.O=C(O)C(F)(F)F.O=C(O)C(F)(F)F
- Percent Effect (30.3 µM, […]): 36.27%

SMILES: NCc1ccccc1Sc1ccc(O)cc1.O=C(O)/C=C\C(=O)O
- Percent Effect (30.3 µM, […]): 18.14%

SMILES: COc1cccc(Nc2nc(-c3ccncc3)nc3c2CNCC3)c1.Cl
- Percent Effect (30.3 µM, […]): 63.42%

SMILES: COc1ccc(CN2CC[C@H](O)[C@@H]2Cc2cnn(C)c2)cc1.O=C(O)C(F)(F)F
- Percent Effect (30.3 µM, […]): 36.9%

SMILES: CCOc1ccc(C(C)Nc2ncnc3c2CCNC3)cc1OCC (stereo not drawn)
- Percent Effect (30.3 µM, […]): 19.33%

SMILES: O=C(NCCc1ccccc1F)NCC(O)c1cccc(F)c1 (stereo not drawn)
- Percent Effect (30 µM): 19.34%

SMILES: COCC1c2c(cnn2C)CCN1C(=O)c1cscn1.O=C(O)C(F)(F)F (stereo not drawn)
- Percent Effect (30.3 µM, […]): 23.63%

SMILES: CC1CCc2n[nH]c(C(=O)NCCCc3ccccn3)c2C1 (stereo not drawn)
- Percent Effect (30.3 µM, […]): -2.29%

SMILES: COc1ccc(C(=O)C2CCCN(c3cc(N)ncn3)C2)c(C)c1 (stereo not drawn)
- Percent Effect (30.3 µM, […]): 55.56%

SMILES: COc1ccc(C(=O)C2CCCN(c3cc(OC)ncn3)C2)c(C)c1 (stereo not drawn)
- Percent Effect (30.3 µM, […]): 27.19%

SMILES: C/N=C1/c2cc3cc(OC)ccc3n2CCN1C
- Percent Effect (30.3 µM, […]): -16.2%

SMILES: CCc1nc(C)cc(N2CCCC(C(=O)c3ccc(OC)cc3C)C2)n1 (stereo not drawn)
- Percent Effect (30.3 µM, […]): 50.79%

SMILES: COc1ccc(C(=O)C2CCCN(c3nccc(N)n3)C2)c(C)c1 (stereo not drawn)
- Percent Effect (30.3 µM, […]): 44.3%

SMILES: COc1ccc(C(=O)C2CCCN(c3cnccn3)C2)c(C)c1 (stereo not drawn)
- Percent Effect (30.3 µM, […]): 7.713%

SMILES: CC1(C)COCCN1C(=O)CCc1nc(-c2ccncc2)no1
- Percent Effect (30.3 µM, […]): 0.2365%

SMILES: CC1CCN(CC(=O)NC2CCN(C(C)c3ccccc3)CC2)CC1.Cl (stereo not drawn)
- Percent Effect (30.3 µM, […]): 0.5624%

SMILES: CCn1ccc(-c2cc(NCCCOc3ccccc3C)nc(C)n2)n1
- Percent Effect (30.3 µM, […]): 56.31%

SMILES: CCn1ccc(-c2cc(NCCCOc3cccc(C)c3)nc(C)n2)n1
- Percent Effect (30.3 µM, […]): 7.258%

From ChEMBL document CHEMBL3988442, “University of Dundee, Small-Polar-MMV Screening Library” (2021)
